Assay [1] is described as follows: yeast TOR pathway RPL19A-GFP modulators, primary screen, cell-based, S. cerevisiae, multiplex flow cytometry (AID 1862; in the data active = percent of DMSO control GFP below about 86%;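 also: lower values mimic rapamycin by blocking the RPL19A rise seen in DMSO cells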). To be noted: S. cerevisiae RPL19A-GFP strain, flow cytometry fluorescence, 3 h; at 10 µM; stronger effect = lower value.
Assay [2] can be described thus: modulators of MEP2-GFP levels in yeast, primary screen, S. cerevisiae, multiplex flow cytometry (AID 1867;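 active = GFP response, as percent of the DMSO control, above the screen-wide mean plus 3 SD, about 139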;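 also: median GFP channel fluorescence of barcode-gated MEP2-GFP cells measured by flow cytometry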). To be noted: S. cerevisiae MEP2-GFP strain, 3 h, at 10 µM, stronger effect = higher value, 100% means same as DMSO wells.
Assay [3] can be described thus: modulators of CIT2-GFP expression in yeast, primary screen, S. cerevisiae, GFP fusion, multiplex flow cytometry (AID 1870;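 active = percent response above a set limit, the screen-wide mean plus 3 SD, cut at about 130% in these data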;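 also: barcoded CIT2-GFP strain pooled with four other GFP strains with rapamycin as positive control; median GFP fluorescence per well over plate mean of DMSO wells so 100% = DMSO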). The settings on record: 3 h, at 10 µM, stronger effect = higher value. On the technique in general: Flow cytometry measures light scatter and fluorescence of single cells or particles in a stream.
Assay [4] can be described thus: modulators of LAP4-GFP expression in yeast, primary screen, S. cerevisiae, multiplex flow cytometry (AID 1873;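 active = GFP signal, as percent of the solvent control, above the screen mean plus 3 SD, about 149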). To be noted: 3 h, at 10 µM, stronger effect = higher value.
The nature of assay [5]: modulators of AGP1-GFP expression in yeast TOR pathway, primary screen, cell-based, multiplex flow cytometry, S. cerevisiae (AID 1887;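 active = GFP signal above the screen-wide mean plus 3 SD, that is over about 124.5% of the solvent control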;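 also: AGP1-GFP fusion strain of S. cerevisiae within a five-strain barcoded multiplex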). To be noted: 3 h, at 10 µM, stronger effect = higher value.
A short description of assay [6]: inhibitors of CD8+ T cell-vesicle binding, pilot screen, LFA-1/ICAM-1 modulator project, MLPCN validation set, flow cytometry (AID 2523;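 active = response below a set limit, under 55% cells CD8-positive and vesicle-bound, and CD8 cells' 90th-percentile brightness under 279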;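 as to vesicle binding response: mean PE anti-B7-1 fluorescence of CD8+ cells relative to row control; 100% = QL9-loaded vesicles with DMSO vehicle in the same plate row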). The settings on record: 2C mouse CD8+ T cells, at 7 µM, stronger effect = lower value; double positive events: measured here: CD8+/vesicle+ event percentage.
Assay [7] deals with Integrin beta-1 (Homo sapiens) + Integrin alpha-4 (Homo sapiens) (UniProt P13612+P05556). Description: inhibition of HUTS-21 binding to VLA-4, pilot screen, VLA-4 allosteric modulator project, U937 cells, HUTS-21 mAb, flow cytometry, validation set (AID 2674;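 active = inhibition above 50%, about 3 SD of the validation set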;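 also: antibody binding induced by the VLA-4 ligand LDV present at three times its Kd; 0% = LDV ligand with antibody and no compound and 100% = antibody without LDV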). To be noted: HUTS-21 LIBS mAb binding, at 6.7 µM, stronger effect = higher value, binding induced by LDV ligand.
Assay [8] can be described thus: superoxide lowering in aged yeast cells, pilot screen, validation compound set (AID 2706;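 active = superoxide response below 65% of plate, a cut near 3 SD across the whole screen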;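 also: yeast exposed to compound for one week at 30 degrees C before staining; 100% = mean of all compound wells on the same plate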). To be noted: S. cerevisiae aging, superoxide DHE fluorescence; at 10 µM; stronger effect = lower value.
In assay [9] the target is Beta-adrenergic receptor kinase 1 (Homo sapiens) (UniProt P25098). Nature of the assay: GRK2 binders displacing RNA aptamer, biochemical, validation, human GRK2, bead flow cytometry (AID 488806;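 active = aptamer binding inhibition above 30%, about 3 SD of noise from non-fluorescent compounds; inactive = inhibition at or below 30%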). To be noted: bead-bound GRK2, FAM-aptamer displacement, at 10 µM, stronger effect = higher value.
Assay [10] deals with Beta-2 adrenergic receptor (Homo sapiens) (UniProt P07550). Description: beta2AR agonists driving receptor internalization, pilot screen, cell-based, FAP fluorogen, flow cytometry, validation set (AID 504459).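 Also: agonist-driven loss of surface beta2AR via internalization measured by FAP dye flow cytometry.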 To be noted: Am2.2-beta2AR cells, FAP surface receptor flow cytometry; at 10 µM; stronger effect = higher value.
Assay [11] has as its target AP-2 complex subunit beta (Homo sapiens) (UniProt P63010). Description: inhibitors of arrestin peptide binding to AP2, pilot screen, biochemical, validation set, GST-AP2 beads, flow cytometry (AID 504541;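 active = inhibition above 54%, about 3 SD of non-fluorescent compounds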;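 also: AP2 carries R879A mutation and is captured from E. coli lysate; bead-bound FITC arrestin peptide fluorescence measuring arrestin peptide binding to AP2; 0% = DMSO wells and 100% = excess unlabeled arrestin peptide control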). To be noted: FITC arrestin peptide, at 10 µM, stronger effect = higher value, AP2 beta2 appendage fragment, R879A mutant.
The nature of assay [12]: yeast V-ATPase proton transport modulators, S. cerevisiae, pHLuorin, HTS validation (AID 504600; in the data active = response above about 15%;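 also: plate controls were DMSO for no effect and reference compound for full effect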). The settings on record: S. cerevisiae pHLuorin cytosolic pH, at 10 µM, stronger effect = higher value.
In assay [13] the test system is anti-desmoglein-3 scFv antibody binding to human DSG3. Description: inhibitors of anti-DSG3 scFv binding to DSG3, pilot screen, biochemical, validation compound set, bead-based, flow cytometry (AID 588368;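 active = binding below the plate cutoff, the plate median minus 3 SD, with a reading above zero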;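 also: signal is the median channel fluorescence of bead-bound GFP antibody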). The settings on record: Protein G beads, DSG3-Fc, scFv-GFP binding, at 10 µM, stronger effect = lower value.
The nature of assay [14]: inhibitors of fungal efflux pumps CDR1, CDR2, MDR1, pilot screen, validation compound set, multiplex, phenotypic (AID 588506;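 active = efflux inhibition above 0.42, the validation set average plus 4 SD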;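 also: Nile Red retained in cells so higher fluorescence means more efflux inhibition; 0 = negative control wells and 1 = enniatin B 25 µM full block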). The settings on record: S. cerevisiae pump-expressing triplex, Nile Red efflux flow cytometry; at 10 µM; stronger effect = higher value; the pumps come from Candida albicans.
Assay [15] has as its target ATP-binding cassette sub-family B member 6 (Homo sapiens) (UniProt Q9NP58). Description: ABCB6 transporter inhibitors, pilot screen, K562-ABCB6 cells, flow cytometry, validation set (AID 588550;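 active = inhibition above the screen-wide mean plus 3 SD, about 51%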;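 also: 0% = DMSO wells and 100% = benzethonium chloride 70 µM positive control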). The settings on record: K562-ABCB6 porphyrin accumulation, 1 h, at 10 µM, stronger effect = higher value.
Assay [16] can be described thus: promoters of myeloid differentiation in arrested cells, primary screen, cell-based, GFP/MAC1 double positive, flow cytometry, validation set (AID 588685;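 active = differentiation response of at least 50%, scaled between solvent and reference control, from cells with both markers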;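 also: compound exposure lasts four days before antibody staining and flow analysis; 0% = DMSO wells and 100% = 5 µM fulvestrant positive control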). The settings on record: ER-HoxA9 marrow cells, stronger effect = higher value, normalized: vehicle 0, fulvestrant 100.

“And” between values parts separate entries of the source, which are not always exact repeats. Identical values can stand only once. Results filed as inconclusive are left out. The source made the active and inactive calls.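 The calls were made as follows, unless noted: active = percent response above 42, roughly 3 SD of non-fluorescent test compounds; inactive = the rest.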

Chain of ATP-binding cassette sub-family B member 6 (Homo sapiens) (Q9NP58 whole entry, looked up): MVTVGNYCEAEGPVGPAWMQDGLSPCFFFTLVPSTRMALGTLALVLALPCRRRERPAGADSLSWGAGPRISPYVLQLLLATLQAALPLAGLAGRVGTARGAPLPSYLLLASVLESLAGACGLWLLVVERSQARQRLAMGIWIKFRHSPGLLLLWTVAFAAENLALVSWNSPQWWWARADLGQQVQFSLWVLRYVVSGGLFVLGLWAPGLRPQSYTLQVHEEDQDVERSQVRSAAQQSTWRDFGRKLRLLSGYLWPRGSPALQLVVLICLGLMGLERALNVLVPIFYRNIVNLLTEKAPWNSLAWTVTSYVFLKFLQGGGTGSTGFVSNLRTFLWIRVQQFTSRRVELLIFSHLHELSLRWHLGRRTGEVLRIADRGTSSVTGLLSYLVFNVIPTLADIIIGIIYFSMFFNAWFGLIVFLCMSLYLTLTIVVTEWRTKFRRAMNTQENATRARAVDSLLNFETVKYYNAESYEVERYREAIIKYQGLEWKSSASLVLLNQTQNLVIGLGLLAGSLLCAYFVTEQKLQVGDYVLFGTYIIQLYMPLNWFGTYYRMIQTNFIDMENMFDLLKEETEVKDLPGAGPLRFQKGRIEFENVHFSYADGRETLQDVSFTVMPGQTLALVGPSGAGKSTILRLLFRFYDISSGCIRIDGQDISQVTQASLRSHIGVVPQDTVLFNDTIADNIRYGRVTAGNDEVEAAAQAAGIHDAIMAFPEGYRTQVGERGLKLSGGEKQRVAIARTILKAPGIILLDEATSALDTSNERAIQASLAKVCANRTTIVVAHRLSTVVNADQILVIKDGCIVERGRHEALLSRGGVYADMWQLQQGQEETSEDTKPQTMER
Chain of Beta-2 adrenergic receptor (Homo sapiens) (P07550 whole entry, looked up): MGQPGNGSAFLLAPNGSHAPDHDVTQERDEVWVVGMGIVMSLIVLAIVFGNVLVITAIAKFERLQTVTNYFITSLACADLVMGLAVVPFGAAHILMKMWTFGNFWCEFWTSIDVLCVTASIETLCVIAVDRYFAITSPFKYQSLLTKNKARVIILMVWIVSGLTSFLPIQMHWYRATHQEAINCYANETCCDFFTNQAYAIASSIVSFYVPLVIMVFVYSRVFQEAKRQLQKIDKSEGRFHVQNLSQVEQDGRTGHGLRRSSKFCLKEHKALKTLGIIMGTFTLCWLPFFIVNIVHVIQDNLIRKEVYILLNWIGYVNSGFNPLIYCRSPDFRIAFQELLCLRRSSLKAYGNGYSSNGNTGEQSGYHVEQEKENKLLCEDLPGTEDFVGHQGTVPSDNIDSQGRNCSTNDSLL
Chain of Integrin beta-1 (Homo sapiens) + Integrin alpha-4 (Homo sapiens) (P05556 whole entry, looked up): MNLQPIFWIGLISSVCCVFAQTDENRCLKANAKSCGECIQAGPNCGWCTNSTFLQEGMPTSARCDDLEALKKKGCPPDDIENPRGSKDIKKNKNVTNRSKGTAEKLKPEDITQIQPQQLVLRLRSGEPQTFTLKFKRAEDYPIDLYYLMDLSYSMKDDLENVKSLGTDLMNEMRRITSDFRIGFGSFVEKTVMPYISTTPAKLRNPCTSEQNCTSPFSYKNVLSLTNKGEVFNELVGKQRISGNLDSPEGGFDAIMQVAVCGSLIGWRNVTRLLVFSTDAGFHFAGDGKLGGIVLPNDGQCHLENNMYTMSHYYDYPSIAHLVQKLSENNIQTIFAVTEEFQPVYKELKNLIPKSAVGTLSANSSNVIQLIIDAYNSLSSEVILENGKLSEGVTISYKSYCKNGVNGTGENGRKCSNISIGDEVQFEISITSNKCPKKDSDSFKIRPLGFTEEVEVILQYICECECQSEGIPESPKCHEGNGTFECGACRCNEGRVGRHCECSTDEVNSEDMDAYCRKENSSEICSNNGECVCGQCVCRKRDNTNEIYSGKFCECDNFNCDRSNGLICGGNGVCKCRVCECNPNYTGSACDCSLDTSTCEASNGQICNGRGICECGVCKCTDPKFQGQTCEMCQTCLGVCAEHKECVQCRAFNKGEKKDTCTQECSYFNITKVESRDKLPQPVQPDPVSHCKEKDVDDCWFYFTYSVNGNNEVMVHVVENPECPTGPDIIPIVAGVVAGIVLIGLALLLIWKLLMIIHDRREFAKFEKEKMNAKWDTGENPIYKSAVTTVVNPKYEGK
Chain of Integrin beta-1 (Homo sapiens) + Integrin alpha-4 (Homo sapiens) (P13612 whole entry, looked up): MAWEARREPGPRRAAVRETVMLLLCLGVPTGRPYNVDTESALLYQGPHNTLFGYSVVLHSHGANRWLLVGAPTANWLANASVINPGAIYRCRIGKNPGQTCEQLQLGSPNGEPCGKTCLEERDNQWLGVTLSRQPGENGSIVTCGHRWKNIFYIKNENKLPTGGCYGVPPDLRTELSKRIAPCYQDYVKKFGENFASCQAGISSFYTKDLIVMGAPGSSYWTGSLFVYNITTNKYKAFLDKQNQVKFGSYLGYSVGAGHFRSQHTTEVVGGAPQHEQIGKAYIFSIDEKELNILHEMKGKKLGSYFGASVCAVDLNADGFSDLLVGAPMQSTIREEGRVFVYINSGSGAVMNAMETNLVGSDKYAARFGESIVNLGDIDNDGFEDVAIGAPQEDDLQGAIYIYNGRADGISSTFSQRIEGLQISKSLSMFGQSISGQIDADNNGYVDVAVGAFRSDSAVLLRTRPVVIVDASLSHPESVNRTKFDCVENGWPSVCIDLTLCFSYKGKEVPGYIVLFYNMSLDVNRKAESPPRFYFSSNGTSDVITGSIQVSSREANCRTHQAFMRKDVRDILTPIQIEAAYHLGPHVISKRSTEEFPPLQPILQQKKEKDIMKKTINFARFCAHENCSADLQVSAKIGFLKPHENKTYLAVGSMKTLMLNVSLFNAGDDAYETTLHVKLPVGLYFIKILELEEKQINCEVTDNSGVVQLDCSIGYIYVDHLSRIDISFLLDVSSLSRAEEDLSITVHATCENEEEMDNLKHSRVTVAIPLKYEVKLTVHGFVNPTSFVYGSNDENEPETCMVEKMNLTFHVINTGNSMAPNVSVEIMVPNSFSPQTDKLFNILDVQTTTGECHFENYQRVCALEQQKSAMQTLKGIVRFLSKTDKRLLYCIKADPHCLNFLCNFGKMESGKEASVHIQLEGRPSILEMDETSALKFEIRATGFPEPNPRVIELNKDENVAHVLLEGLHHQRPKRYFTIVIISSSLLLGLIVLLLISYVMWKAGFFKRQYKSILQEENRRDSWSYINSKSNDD
Chain of Beta-adrenergic receptor kinase 1 (Homo sapiens) (P25098 whole entry, looked up): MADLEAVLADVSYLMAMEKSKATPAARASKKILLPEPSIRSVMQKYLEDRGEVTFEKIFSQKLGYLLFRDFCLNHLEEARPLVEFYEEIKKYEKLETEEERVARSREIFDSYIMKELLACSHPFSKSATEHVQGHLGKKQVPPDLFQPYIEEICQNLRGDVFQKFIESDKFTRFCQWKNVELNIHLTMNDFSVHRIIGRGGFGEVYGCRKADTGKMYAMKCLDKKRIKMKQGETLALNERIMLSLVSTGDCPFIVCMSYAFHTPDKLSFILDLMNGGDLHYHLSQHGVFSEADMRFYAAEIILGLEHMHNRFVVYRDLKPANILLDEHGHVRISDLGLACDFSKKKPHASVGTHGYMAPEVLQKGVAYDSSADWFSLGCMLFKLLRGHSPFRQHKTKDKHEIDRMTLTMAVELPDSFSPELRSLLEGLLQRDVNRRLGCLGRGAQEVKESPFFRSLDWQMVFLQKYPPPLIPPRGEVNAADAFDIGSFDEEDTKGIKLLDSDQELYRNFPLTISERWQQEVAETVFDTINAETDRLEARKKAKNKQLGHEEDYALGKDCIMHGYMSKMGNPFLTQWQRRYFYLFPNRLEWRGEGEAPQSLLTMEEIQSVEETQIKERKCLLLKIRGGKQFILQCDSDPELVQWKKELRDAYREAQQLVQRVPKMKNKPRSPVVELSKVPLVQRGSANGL
Chain of AP-2 complex subunit beta (Homo sapiens) (P63010 whole entry, looked up, the tested form may be a part, one chain of several): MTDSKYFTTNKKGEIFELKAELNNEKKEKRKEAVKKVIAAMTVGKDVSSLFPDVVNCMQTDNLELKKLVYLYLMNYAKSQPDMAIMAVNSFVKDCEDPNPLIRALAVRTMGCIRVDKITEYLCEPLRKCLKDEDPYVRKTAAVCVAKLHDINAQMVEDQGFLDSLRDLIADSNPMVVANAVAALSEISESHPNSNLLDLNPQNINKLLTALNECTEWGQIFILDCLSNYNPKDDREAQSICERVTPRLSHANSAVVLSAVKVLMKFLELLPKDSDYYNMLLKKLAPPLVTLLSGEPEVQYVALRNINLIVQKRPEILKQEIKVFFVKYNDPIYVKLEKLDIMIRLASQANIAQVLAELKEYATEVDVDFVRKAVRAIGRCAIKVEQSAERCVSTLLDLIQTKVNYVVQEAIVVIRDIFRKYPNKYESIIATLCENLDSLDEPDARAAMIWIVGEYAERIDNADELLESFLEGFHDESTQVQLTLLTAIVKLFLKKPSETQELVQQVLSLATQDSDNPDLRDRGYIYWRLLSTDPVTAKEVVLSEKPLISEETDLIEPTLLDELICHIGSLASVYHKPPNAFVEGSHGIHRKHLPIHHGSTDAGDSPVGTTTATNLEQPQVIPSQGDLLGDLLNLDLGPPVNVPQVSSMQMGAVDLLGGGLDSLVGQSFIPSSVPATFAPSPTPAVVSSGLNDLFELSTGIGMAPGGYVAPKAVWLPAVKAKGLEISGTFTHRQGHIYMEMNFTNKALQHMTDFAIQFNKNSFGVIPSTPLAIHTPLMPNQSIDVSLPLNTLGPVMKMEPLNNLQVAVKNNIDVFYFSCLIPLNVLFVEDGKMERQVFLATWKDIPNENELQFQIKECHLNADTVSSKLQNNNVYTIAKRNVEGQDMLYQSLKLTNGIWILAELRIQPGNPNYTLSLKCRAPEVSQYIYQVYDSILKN

The term inhibition denotes the drop in the measured response relative to a control, in per cent. As for `O=C(c1ccco1)N(CCC(c1ccccc1)c1ccco1)Cc1ccco1` (stereo not drawn), in assay [1], the percent of DMSO control GFP is 103% (inactive). Also, the values for the GFP response vs DMSO in assay [2] and in [4] were 95.2% (inactive) and 99.9% (inactive), respectively. For the same compound, the percent response of DMSO control in assay [3] is 106% (inactive). Also, the GFP response, % of DMSO in [5] is 104% (inactive). Moreover, the double positive events in assay [6] worked out at 80%. For the same compound, the vesicle binding response in assay [6] is 8050% (inactive). Besides, the inhibition is -1.79% (inactive) in [7], 3.27% (inactive) in assay [11] and -3% (inactive) in assay [15]. The superoxide response (% of plate) in assay [8] is 104% (inactive). Moreover, in assay [9], the aptamer binding inhibition is 5% (inactive). The values for the response in assay [10] and in assay [12] were 6.76% (inactive) and -0.61% (inactive), respectively. Besides, the binding (% of control) in assay [13] was 99.7% (inactive). Also, the efflux inhibition (fraction of control) in assay [14] was 0.15 (inactive). For the same compound, the differentiation response in assay [16] is -13.6% (inactive).

Regarding `O=C(Oc1ccc2c3c(c(=O)oc2c1)CCCC3)c1ccco1`, the percent of DMSO control GFP in assay [1] was 101% (inactive). In addition, the GFP response vs DMSO in [2] was 101% (inactive); in assay [4], 102% (inactive). Also, in assay [3], the percent response of DMSO control was 96% (inactive). For the same compound, the GFP response, % of DMSO in assay [5] is 85% (inactive). This compound also gave a double positive events in assay [6] of 62.5%. Also, the vesicle binding response in [6] was 126% (inactive). Besides, the inhibition in assay [7] was -6.04% (inactive); in assay [11], 11.5% (inactive); in assay [15], 6% (inactive). Further, the superoxide response (% of plate) in [8] was 99.3% (inactive). In [9], the aptamer binding inhibition is 5% (inactive). For the same compound, the response in [10] is 5.57% (inactive); in assay [12], 0.75% (inactive). The binding (% of control) in assay [13] is 96.5% (inactive). For the same compound, the efflux inhibition (fraction of control) in [14] is 0.62 (active). For the same compound, the differentiation response in assay [16] was -5.68% (inactive).

Consider `CCN(CC)CCNC(=O)c1ccc(NC(C)=O)cc1`, for which, in [1], the percent of DMSO control GFP was 99.4% (inactive). Besides, the GFP response vs DMSO in assay [2] is 108% (inactive) and 103% (inactive); in assay [4], 89.4% (inactive) and 90.7% (inactive). The percent response of DMSO control in assay [3] is 101% (inactive). Moreover, the GFP response, % of DMSO in assay [5] is 99.2% (inactive) and 100% (inactive). Also, in assay [6], the double positive events was 63.2% and 61.4%. Further, in [6], the vesicle binding response is 4990% (inactive) and 247% (inactive). Besides, the inhibition in assay [7] is 1.62% (inactive) and -0.45% (inactive); in [11], -11.4% (inactive) and 6.7% (inactive); in [15] it was -3% (inactive) and 3% (inactive). Besides, the superoxide response (% of plate) in assay [8] was 100% (inactive) and 103% (inactive). In addition, the aptamer binding inhibition in assay [9] was 3% (inactive) and -3% (inactive). The response is -11.2% (inactive) and -2.15% (inactive) in assay [10]; -1.96% (inactive) and 1.62% (inactive) in [12]. In addition, in assay [13], the binding (% of control) is 95.9% (inactive) and 97.4% (inactive). Moreover, the efflux inhibition (fraction of control) in assay [14] was 0.02 (inactive) and -0.04 (inactive). The differentiation response in assay [16] was -6.6% (inactive) and 20.8% (inactive).

Consider `O=c1c2ccccc2nc2n1CCCN2`, for which the percent of DMSO control GFP in assay [1] was 103% (inactive). The GFP response vs DMSO in [2] was 97.4% (inactive); in assay [4], 98.2% (inactive). Further, the percent response of DMSO control in [3] is 111% (inactive). Further, the GFP response, % of DMSO in assay [5] is 103% (inactive). The compound further showed a double positive events in assay [6] of 50.4%. Besides, the vesicle binding response in assay [6] is 72.9% (active). Moreover, the inhibition in assay [7] was -7.25% (inactive); in [11], -9.42% (inactive); in [15] it was 2% (inactive). For the same compound, the superoxide response (% of plate) in [8] was 102% (inactive). Besides, the aptamer binding inhibition in assay [9] is -1% (inactive). Besides, the response is -10.8% (inactive) in [10] and -1.39% (inactive) in assay [12]. Also, the binding (% of control) in assay [13] is 102% (inactive). Besides, the efflux inhibition (fraction of control) in assay [14] is -0.1 (inactive). In addition, in assay [16], the differentiation response was -16.8% (inactive).
